From the supplement of paper PMC12645437, “Orthogonal IMiD-Degron Pairs Induce Selective Protein Degradation in Cells” (ACS Chemical Biology, 2025)
Whole data set: some 8,300 sequences, median “log2 fold change of degron read counts, EGFP-low vs EGFP+ sorted cells (limma voom), compound-induced degradation” near -1.1, cut for the highest 2% near 3.2. Shown is part of a subset that was picked to be rich in the highest values.

Biological target: T1, CRBN, Q96SW2
T1 chain: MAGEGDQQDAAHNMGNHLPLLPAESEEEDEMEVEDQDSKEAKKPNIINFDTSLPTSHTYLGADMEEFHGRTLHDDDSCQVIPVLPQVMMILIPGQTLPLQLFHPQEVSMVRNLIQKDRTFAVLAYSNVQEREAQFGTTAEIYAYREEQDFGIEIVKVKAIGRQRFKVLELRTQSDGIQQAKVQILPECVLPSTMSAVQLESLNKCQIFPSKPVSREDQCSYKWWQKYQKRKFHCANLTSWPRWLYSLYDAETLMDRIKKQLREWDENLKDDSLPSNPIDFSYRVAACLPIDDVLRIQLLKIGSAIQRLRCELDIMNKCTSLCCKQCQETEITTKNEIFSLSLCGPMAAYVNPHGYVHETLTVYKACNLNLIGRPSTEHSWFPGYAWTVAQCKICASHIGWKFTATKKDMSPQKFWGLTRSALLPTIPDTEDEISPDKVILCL
Assay: log2 fold change of degron read counts, EGFP-low vs EGFP+ sorted cells (limma voom), compound-induced degradation; higher = more compound-induced degradation of the degron-EGFP fusion; degrons are variants of IKZF1/3 zinc finger 2; compound dose not given here
Conditions: Jurkat, 18 h
Procedure: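 Pooled library of 8380 IKZF3 ZF2 degron mutants (positions 146-167 varied within the IKZF3 130-189 degron; only the varied core is printed, flanks not printed) fused to EGFP with IRES-mCherry, lentivirally expressed in Jurkat cells. mCherry+ cells were treated with one IMiD compound for 18 h (dose not stated) and FACS-sorted into EGFP-low and EGFP+ populations. Degron sequences were counted by NGS, and log2FC (EGFP-low vs EGFP+) was estimated by limma voom over 3 biological replicates.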

[1] = compound: compound 19 (5-tert-butyl-thalidomide)
[2] = compound: compound 22 (5-morpholino-thalidomide)
[3] = compound: compound 33 (diphenyl IMiD analogue)
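Also: pooled lentiviral library of zinc finger degron-EGFP fusions in mCherry-positive Jurkat cells, FACS-sorted after compound exposure, with degron abundance counted by next-generation sequencing.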

Sequence | log2 fold change of degron read counts [1] | log2 fold change of degron read counts [2] | log2 fold change of degron read counts [3] | log2 fold change of degron read counts (compound: thalidomide)
FMCEQCGAYFTQKGNLLRHIKL [46F_47M_49E_50Q_52G_53A_54Y_55F_67L_, Q9UKT9] | -2.39 | -2.36 | -0.295 | -2.25
LTCEICGFICTQKGNLLRHIKL [46L_47T_49E_50I_52G_53F_54I_55C_67L_, Q9UKT9] | -0.462 | -0.661 | 0.241 | 1.1
FKCDVCGAPFTQKGNLLRHIKL [46F_47K_49D_50V_52G_53A_54P_55F_67L_, Q9UKT9] | -0.146 | -0.607 | -2.1 | 0.295
FLCDVCGARFTQKGNLLRHIKL [46F_47L_49D_50V_52G_53A_54R_55F_67L_, Q9UKT9] | -1.59 | -2.29 | -1.43 | -0.242
FGCDVCGARFTQKGNLLRHIKL [46F_47G_49D_50V_52G_53A_54R_55F_67L_, Q9UKT9] | 1.49 | -0.377 | -1.65 | -0.568
FMCDVCGARFTQKGNLLRHIKL [46F_47M_49D_50V_52G_53A_54R_55F_67L_, Q9UKT9] | -1.48 | -1.88 | 0.0127 | -0.773
FFCDVCGARFTQKGNLLRHIKL [46F_47F_49D_50V_52G_53A_54R_55F_67L_, Q9UKT9] | 3.5 | 3.15 | 0.549 | -0.102
FVCDVCGARFTQKGNLLRHIKL [46F_47V_49D_50V_52G_53A_54R_55F_67L_, Q9UKT9] | -0.856 | 0.623 | -0.882 | 0.963
FWCDVCGARFTQKGNLLRHIKL [46F_47W_49D_50V_52G_53A_54R_55F_67L_, Q9UKT9] | 2.89 | 3.6 | 0.211 | 0.033
FHCDVCGARFTQKGNLLRHIKL [46F_47H_49D_50V_52G_53A_54R_55F_67L_, Q9UKT9] | 0.448 | 0.585 | -1.42 | -1.6
FYCDVCGARFTQKGNLLRHIKL [46F_47Y_49D_50V_52G_53A_54R_55F_67L_, Q9UKT9] | 3.21 | 3.28 | 0.5 | -0.569
FDCDVCGARFTQKGNLLRHIKL [46F_47D_49D_50V_52G_53A_54R_55F_67L_, Q9UKT9] | 0.864 | -0.479 | -1.77 | -0.643
